Data published in PubChem BioAssay.
Activity calls are given as the source filed them.

Assays:
[1] = small molecules captured by biotinylated probe aFSTL3 – biochemical, small-molecule microarray, fluorescence 635/667, stem cell growth factor project, primary screen (AID 1064); settings: higher = more signal;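 note: measures binding of the biotinylated anti-FSTL3 antibody to printed compounds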
[2] = binders from COS7 lysate, DM2A8 probe, primary screen, torsin A project, cell lysate, small-molecule microarray, fluorescence 635/667 (AID 1065); settings: higher = more signal, COS7 lysate expressing mutant human TOR1A
[3] = small molecules captured by biotinylated probe aFGF2 – biochemical, small-molecule microarray, fluorescence 635/667, stem cell growth factor project, primary screen (AID 1067); settings: higher = more signal;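 note: measures binding of biotinylated aFGF2 protein to printed compounds on slides; z-score merges feature fluorescence and signal-to-noise across triplicate slides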
[4] = small molecules captured by biotinylated probe aFGF10 – biochemical, small-molecule microarray, fluorescence 635/667, stem cell growth factor project, primary screen (AID 1071); settings: higher = more signal;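 note: score merges 667 nm spot intensity and signal to noise from triplicate slides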
[5] = target: Neurogenic locus notch homolog protein 2 (Homo sapiens) (UniProt Q04721); experiment: small molecules binding Notch2 protein – biochemical, small-molecule microarray, 635 nm fluorescence, stem cell growth factors, primary screen (AID 1073); settings: higher = more signal
Sequence of Neurogenic locus notch homolog protein 2 (Homo sapiens) (Q04721 whole entry, looked up, canonical isoform): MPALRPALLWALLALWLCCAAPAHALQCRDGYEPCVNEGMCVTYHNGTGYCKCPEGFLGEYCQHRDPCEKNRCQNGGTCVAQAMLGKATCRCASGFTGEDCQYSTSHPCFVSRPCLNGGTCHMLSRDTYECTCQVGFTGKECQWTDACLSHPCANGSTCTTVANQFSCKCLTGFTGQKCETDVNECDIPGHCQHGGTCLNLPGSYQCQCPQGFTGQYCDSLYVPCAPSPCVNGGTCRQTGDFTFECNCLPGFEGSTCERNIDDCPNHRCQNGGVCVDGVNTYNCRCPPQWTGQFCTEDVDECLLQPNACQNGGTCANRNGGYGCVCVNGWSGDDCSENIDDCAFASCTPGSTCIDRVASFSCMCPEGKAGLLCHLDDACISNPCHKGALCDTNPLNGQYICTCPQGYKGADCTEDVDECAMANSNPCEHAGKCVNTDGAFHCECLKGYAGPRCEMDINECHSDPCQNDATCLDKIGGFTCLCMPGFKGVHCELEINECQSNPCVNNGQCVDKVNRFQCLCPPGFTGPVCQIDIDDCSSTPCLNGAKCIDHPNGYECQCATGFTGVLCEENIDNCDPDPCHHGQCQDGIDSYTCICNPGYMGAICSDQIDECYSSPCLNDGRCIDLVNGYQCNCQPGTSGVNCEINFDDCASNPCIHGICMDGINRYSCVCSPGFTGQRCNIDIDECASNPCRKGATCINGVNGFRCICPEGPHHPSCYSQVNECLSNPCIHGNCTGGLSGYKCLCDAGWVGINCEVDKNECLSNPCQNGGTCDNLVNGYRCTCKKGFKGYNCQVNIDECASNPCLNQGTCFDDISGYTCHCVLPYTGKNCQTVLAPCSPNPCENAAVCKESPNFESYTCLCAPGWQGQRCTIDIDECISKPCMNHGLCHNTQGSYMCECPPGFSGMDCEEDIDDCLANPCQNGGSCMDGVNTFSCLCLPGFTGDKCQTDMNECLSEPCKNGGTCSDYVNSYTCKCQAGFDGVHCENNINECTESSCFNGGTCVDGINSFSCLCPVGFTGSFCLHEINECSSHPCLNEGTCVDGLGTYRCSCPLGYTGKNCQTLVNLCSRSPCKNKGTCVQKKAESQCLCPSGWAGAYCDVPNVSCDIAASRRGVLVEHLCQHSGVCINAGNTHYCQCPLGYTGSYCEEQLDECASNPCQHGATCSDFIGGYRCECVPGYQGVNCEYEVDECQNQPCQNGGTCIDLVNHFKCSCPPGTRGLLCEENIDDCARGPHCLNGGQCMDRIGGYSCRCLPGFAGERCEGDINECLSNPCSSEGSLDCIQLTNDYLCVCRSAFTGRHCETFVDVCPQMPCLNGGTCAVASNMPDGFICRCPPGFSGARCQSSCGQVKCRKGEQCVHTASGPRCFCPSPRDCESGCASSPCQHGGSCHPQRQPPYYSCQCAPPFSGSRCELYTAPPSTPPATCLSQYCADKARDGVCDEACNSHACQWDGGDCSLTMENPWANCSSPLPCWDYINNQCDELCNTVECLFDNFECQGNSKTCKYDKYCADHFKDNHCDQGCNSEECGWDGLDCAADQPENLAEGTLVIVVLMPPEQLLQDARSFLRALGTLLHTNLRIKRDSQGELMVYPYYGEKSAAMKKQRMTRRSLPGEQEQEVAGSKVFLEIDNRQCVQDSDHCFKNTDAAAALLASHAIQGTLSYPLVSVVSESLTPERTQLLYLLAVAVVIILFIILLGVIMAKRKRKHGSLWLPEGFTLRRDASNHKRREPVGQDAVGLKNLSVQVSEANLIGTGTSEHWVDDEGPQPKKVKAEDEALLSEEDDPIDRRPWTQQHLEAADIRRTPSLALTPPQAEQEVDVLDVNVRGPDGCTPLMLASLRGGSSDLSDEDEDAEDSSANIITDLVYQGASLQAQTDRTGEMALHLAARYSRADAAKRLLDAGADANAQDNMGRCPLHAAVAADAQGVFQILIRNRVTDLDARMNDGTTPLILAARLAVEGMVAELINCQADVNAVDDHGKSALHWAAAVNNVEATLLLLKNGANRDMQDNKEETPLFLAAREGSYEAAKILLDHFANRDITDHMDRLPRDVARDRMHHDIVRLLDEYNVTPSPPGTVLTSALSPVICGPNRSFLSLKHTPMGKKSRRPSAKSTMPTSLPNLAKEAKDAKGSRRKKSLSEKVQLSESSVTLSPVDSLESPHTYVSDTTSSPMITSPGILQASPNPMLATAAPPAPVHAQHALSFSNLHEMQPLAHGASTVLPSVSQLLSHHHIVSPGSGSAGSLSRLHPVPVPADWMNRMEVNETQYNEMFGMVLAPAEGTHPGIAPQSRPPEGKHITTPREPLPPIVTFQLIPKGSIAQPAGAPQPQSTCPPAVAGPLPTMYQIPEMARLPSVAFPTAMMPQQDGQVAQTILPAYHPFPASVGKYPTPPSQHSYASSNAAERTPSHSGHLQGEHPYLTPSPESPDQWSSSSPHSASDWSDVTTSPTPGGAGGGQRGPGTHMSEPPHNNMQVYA

[6] = target: Pro-neuregulin-1, membrane-bound isoform (Homo sapiens) (UniProt Q02297); experiment: small molecules binding neuregulin-1 protein – biochemical, small-molecule microarray, fluorescence 635/667, psychiatric disease protein project, primary screen (AID 1075); settings: NRG1 binding, 635 nm fluorescence, higher = more signal;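 note: score combines 667 nm spot fluorescence with signal to noise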
Sequence of Pro-neuregulin-1, membrane-bound isoform (Homo sapiens) (Q02297 whole entry, looked up, the tested form may be a part, canonical isoform): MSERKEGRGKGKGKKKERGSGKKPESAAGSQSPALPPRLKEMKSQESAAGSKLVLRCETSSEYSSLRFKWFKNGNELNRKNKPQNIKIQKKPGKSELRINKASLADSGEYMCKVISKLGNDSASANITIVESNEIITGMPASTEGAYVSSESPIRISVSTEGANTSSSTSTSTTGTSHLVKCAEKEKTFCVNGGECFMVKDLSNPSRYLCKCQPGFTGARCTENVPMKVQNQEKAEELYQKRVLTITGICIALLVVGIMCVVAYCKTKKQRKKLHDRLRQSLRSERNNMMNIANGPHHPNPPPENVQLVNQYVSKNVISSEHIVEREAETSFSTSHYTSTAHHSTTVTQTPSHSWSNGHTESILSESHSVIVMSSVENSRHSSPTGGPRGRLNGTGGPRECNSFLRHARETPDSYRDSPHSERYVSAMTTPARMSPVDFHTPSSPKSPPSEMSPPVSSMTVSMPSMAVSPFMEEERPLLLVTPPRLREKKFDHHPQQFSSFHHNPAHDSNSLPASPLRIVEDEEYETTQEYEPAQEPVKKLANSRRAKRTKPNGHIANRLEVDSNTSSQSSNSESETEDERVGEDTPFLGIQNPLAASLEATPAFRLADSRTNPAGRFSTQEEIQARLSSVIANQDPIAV

[7] = test system: Neuregulin-1 EGF-like domain; experiment: small molecules binding NRG1 EGF domain – biochemical, small-molecule microarray, 635 nm fluorescence, primary screen (AID 1081); settings: higher = more signal;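 note: binding of the protein to compounds printed on small-molecule microarray slides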
[8] = FRG1 expression reporter modulators in myotubes – cell-based, C2C12 myotubes, firefly/Renilla luciferase, luminescence, FRG1 inhibition for FSHD, primary screen (AID 1084); settings: FRG1 promoter luciferase, higher = more signal, called active from +8 up or from −8 down
[9] = small molecules captured by biotinylated probe aFST – biochemical, small-molecule microarray, fluorescence 635/667, stem cell growth factor project, primary screen (AID 1086); settings: higher = more signal;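 note: score merges 667 nm fluorescence with signal-to-noise of each printed compound spot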
[10] = binders of probe aHhip on microarray, primary screen, stem cell growth factor project, biochemical, small-molecule microarray, fluorescence 635/667 (AID 1087); settings: higher = more signal;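 note: score merges spot fluorescence at 667nm with spot signal to noise ratio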

Compound	composite z-score [1]	composite z-score [2]	composite z-score [3]	composite z-score [4]	composite z-score [5]	composite z-score [6]	composite z-score [7]	z-score [8]	composite z-score [9]	composite z-score [10]
O=C1[C@H]2[C@H]3[C@H](O)[C@H](O)CC(=NOCc4ccccc4)[C@@H]3CC[C@H]2C(=O)N1c1ccc(F)cc1F	1.17	-0.0135	-0.197	0.423	0.104	-0.0591	-0.646	-0.738 (inactive)	0.0704	-0.236
Cc1ccc(S(=O)(=O)OC[C@H]2CN3[C@H](c4ccc(Br)cc4)[C@@H](C)CC[C@H]3C(=O)O2)cc1	-0.307	0.0709	-0.106	0.255	0.0993	0.0865	1.01	-0.636 (inactive)	-0.164	-0.191
C#CCCCON=C1C[C@@H](O)[C@@H](O)[C@@H]2[C@@H]3C(=O)N(C(C)(C)C)C(=O)[C@@H]3CC[C@H]12	1.86	1.01	-0.0245	-0.104	0.162	-0.431	-0.58	-0.247 (inactive)	0.774	-0.122
CCN1C(=O)[C@H]2[C@H]3[C@H](O)[C@H](O)CC(=NOCC(C)C)[C@@H]3CC[C@H]2C1=O	-0.596	0.217	-0.142	0.361	1.23	0.42	0.336	0.0163 (inactive)	0.124	0.465
CO[C@@H]1COC(=O)CC=C[C@@H](C)[C@@H]2C=C[C@H](O)[C@@H](COC(=O)CC=C[C@H]1C)O2	-0.304	1.7	-0.192	-0.14	-0.703	-0.421	0.824	-0.715 (inactive)	-0.245	0.0714
COC(=O)[C@H]1[C@@H](O)[C@@]2(O)c3ccccc3O[C@@]2(c2ccccc2)[C@@H]1c1ccccc1	1.08	0.177	-0.114	0.269	0.254	-0.68	0.768	-0.886 (inactive)	0.0643	-0.301
C[C@@H]1NC(=O)[C@@H](C)COC(=O)[C@H](C)NC(=O)[C@@H](C)COC1=O	-0.537	0.472	-0.121	0.489	0.51	-0.292	1.14	-3.49 (inactive)	0.253	0.0623
CCN1C(=O)[C@H]2[C@H]3[C@H](O)[C@H](O)CC(=O)[C@@H]3CC[C@H]2C1=O	-0.676	0.0277	-0.0692	0.463	0.575	0.379	1.01	-0.136 (inactive)	0.276	-0.226
CCOC(=O)[C@H](CC(C)C)NC(=O)CCC1CC(OC(=O)NCc2ccc3c(c2)OCO3)CC2(CCCC(COC(=O)NCC3CCCCC3)O2)O1 (stereo not given in full)	-0.203	1.06	-0.11	0.443	0.6	0.292	1.02	0.807 (inactive)	0.293	-0.255
CCOC(=O)NN=C1C[C@@H](O)[C@@H](O)[C@@H]2[C@@H]3C(=O)N([C@@H](C)c4ccccc4)C(=O)[C@@H]3CC[C@H]12	-0.322	-0.0183	-0.085	0.321	0.453	-0.0718	0.0602	-0.223 (inactive)	0.252	0.138
O=C1[C@H]2[C@H]3[C@H](O)[C@H](O)CC(=NOC[C@@H](O)COCc4ccco4)[C@H]3CC[C@H]2C(=O)N1Cc1ccccc1	-0.414	1.33	-0.21	0.17	-0.224	-0.346	0.299	0.272 (inactive)	-0.222	-0.132
CCOC(=O)[C@H](CC(C)C)NC(=O)CCC1CC(OC(=O)NCc2ccc3c(c2)OCO3)CC2(CCCC(COC(=O)NCc3cccc(C(F)(F)F)c3)O2)O1 (stereo not given in full)	-0.109	-0.249	-0.0841	0.371	0.421	0.0839	0.445	0.31 (inactive)	0.0884	-0.0994
O=C1C=C[C@@H](O)[C@@H]2[C@@H]3C(=O)N(C[C@@H]4CCCO4)C(=O)[C@@H]3CC[C@@H]12	-0.518	0.0078	-0.103	0.458	0.141	-0.0326	0.691	-0.241 (inactive)	0.041	-0.136
CCOC(=O)[C@H](CC(C)C)NC(=O)CCC1CC(OC(=O)NCCc2ccc(F)cc2)CC2(CCCC(COC(=O)NCCOc3ccccc3)O2)O1 (stereo not given in full)	-0.715	-0.409	-0.0909	0.704	1.25	0.996	1.24	1.99 (inactive)	0.283	-0.374
Cn1c(=O)n2n(c1=O)[C@H]1[C@H](O)[C@@H]3O[C@@H]3C(=NOCc3ccccc3)[C@H]1CC2	-0.266	0.125	-0.085	-0.0229	0.0633	-0.257	0.0977	-0.928 (inactive)	-0.0977	-0.0088
CCC=CCCC(OC(=O)c1ccc(Br)cc1)C1=CCCCC1=O (stereo not given)	0.122	0.333	0.543	-0.0363	-0.164	0.714	0.878	0.796 (inactive)	0.336	0.0826
CO[C@@H]1COC(=O)CC=C[C@H](C)[C@H](OC)COC(=O)[C@H](C)NC(=O)CC=C[C@H]1C	-0.729	1.42	-0.132	-0.267	-0.316	-0.63	0.347	-0.175 (inactive)	0.0458	-0.0491

Compound	composite z-score [1]	composite z-score [2]	composite z-score [3]	composite z-score [4]	composite z-score [5]	composite z-score [6]	composite z-score [7]	z-score [8]	composite z-score [9]	composite z-score [10]
CCCNC(=O)OC[C@H]1O[C@H](CCON=C(C)C)C=C[C@@H]1Oc1ccc(OC)cc1	0.0684	-0.152	-0.0598	0.332	-0.482	0.0871	-0.327	0.534 (inactive)	0.139	-0.226
O=C1[C@H]2[C@H]3[C@H](O)[C@H](O)CC(=NOC[C@@H](O)COCc4ccco4)[C@@H]3CC[C@H]2C(=O)N1C[C@@H]1CCCO1	-0.861	2.29	-0.213	-0.32	-0.323	-0.271	1.22	-0.218 (inactive)	-0.14	0.0139
CCN1C(=O)[C@H]2[C@H]3[C@H](O)[C@H](O)CC(=NO[C@@H](C)c4cn([C@H](CO)Cc5ccccc5)nn4)[C@@H]3CC[C@H]2C1=O	-0.687	0.387	-0.0704	0.859	1.51	0.256	0.971	0.345 (inactive)	0.759	-0.226
O=C(C=Cc1ccc2c(c1)OCO2)c1ccc(F)cc1	-0.0346	0.668	0.0173	0.3	-0.207	-0.204	-0.0248	0.964 (inactive)	0.348	-0.0994
O=C1C[C@@H](O)[C@@H](O)[C@@H]2[C@@H]3C(=O)N(Cc4ccccc4)C(=O)[C@@H]3CC[C@@H]12	-0.281	0.311	-0.0573	0.286	0.474	0.205	0.771	0.554 (inactive)	-0.0427	-0.204
COC(=O)CC=C[C@@H](C)[C@@H](C=NO[C@@H](C)c1cn([C@H](CO)Cc2ccccc2)nn1)OC	-0.446	1.68	-0.119	-0.0052	0.0576	-0.0718	-0.265	-0.839 (inactive)	0.0066	-0.34
O=C1[C@H]2[C@H]3[C@H](O)[C@H](O)CC(=NOCc4ccccc4)[C@@H]3CC[C@H]2C(=O)N1Cc1ccc2c(c1)OCO2	-0.138	-0.247	-0.0583	0.321	0.376	0.299	-0.0604	1.1 (inactive)	0.357	0.0922
COC(=O)[C@H](C)NC(=O)CCC1CC(OC(=O)NCc2ccc3c(c2)OCO3)CC2(CCCC(COC(=O)NCC3CCCCC3)O2)O1 (stereo not given in full)	-0.632	0.0369	-0.0158	0.847	1.08	0.586	1.18	0.0762 (inactive)	0.315	0.231
COc1ccc(COC(=O)NN=C2C[C@@H](O)[C@@H](O)[C@@H]3[C@@H]4C(=O)N(Cc5ccccc5)C(=O)[C@@H]4CC[C@H]23)cc1	1.51	0.111	-0.0574	0.009	-0.234	-0.318	-0.411	0.319 (inactive)	1.39	-0.284
COC(=O)[C@@H]1CC[C@H](C)[C@@H](c2ccc(C)cc2)N1C(=O)c1ccc(C=NO[C@H](C)c2cn([C@H](CO)Cc3ccccc3)nn2)cc1	-0.02	0.522	-0.0563	0.674	0.672	-0.0294	1.12	0.0599 (inactive)	0.517	0.837
CC(C)C[C@H](NC(=O)CCC1CC(OC(=O)NCc2cccc3ccccc23)CC2(CCCC(COC(=O)NCc3ccccc3)O2)O1)C(=O)NCC(c1ccccc1)c1ccccc1 (stereo not given in full)	-0.572	0.139	-0.113	0.618	1.35	0.438	1.2	0.244 (inactive)	0.289	0.238
CC(CCN1CCCCc2nc(C)c(C)cc21)=NO[C@H](C)c1cn([C@H](CO)Cc2ccccc2)nn1	-0.476	0.736	-0.0894	0.205	-0.248	-0.0339	0.362	2.09 (inactive)	0.627	-0.0237
COC(=O)C1=C(C)N(Cc2ccccc2)[C@]23O[C@](C(=O)OC)(C(=O)N2[C@@H]1c1ccccc1)C(C(=O)OC)=C3C(=O)OC	-0.309	0.458	-0.0232	1.1	0.926	0.435	1.21	-1.51 (inactive)	0.294	-0.0003
CO[C@H]1COC(=O)[C@@H](C)COC(=O)[C@H](COCc2ccccc2)NC(=O)CC=C[C@H]1C	-0.325	1.45	-0.156	-0.607	-1.58	-1.19	-1.43	-0.335 (inactive)	0.1	-0.0672
CON=C(C)CCC(=O)OC[C@H]1O[C@H](c2ccccc2)C=C[C@@H]1Oc1ccc(OC)cc1	-0.0269	0.0837	-0.0504	0.111	-0.272	-0.351	-0.0622	1.89 (inactive)	0.308	-0.131
O=C1C[C@@H](O)[C@@H](O)[C@@H]2[C@@H]3C(=O)N(c4cccc(Oc5ccccc5)c4)C(=O)[C@@H]3CC[C@H]12	-0.499	0.247	-0.0985	0.206	0.484	0.241	0.413	-0.0447 (inactive)	0.167	-0.153
